Measured values reported in PubChem BioAssay (Tox21).
Results filed as inconclusive are left out. Unmarked numbers belong to inactive results. Calls follow the shape of the full dose curve.

molecular target: Peroxisome proliferator-activated receptor gamma (Homo sapiens) (UniProt P37231); assay: qHTS assay to identify small molecule antagonists of the peroxisome proliferator-activated receptor gamma (PPARg) signaling pathway (AID 743191); details: HEK293H PPARg-UAS-bla, beta-lactamase ratio, antagonist, 17 h; series mostly up to 62.6 µM; ratio activity, negative = inhibition: at the top concentration; also: nearly all actives have a fitted effect of over 30% in size
Sequence (P37231 whole entry, looked up): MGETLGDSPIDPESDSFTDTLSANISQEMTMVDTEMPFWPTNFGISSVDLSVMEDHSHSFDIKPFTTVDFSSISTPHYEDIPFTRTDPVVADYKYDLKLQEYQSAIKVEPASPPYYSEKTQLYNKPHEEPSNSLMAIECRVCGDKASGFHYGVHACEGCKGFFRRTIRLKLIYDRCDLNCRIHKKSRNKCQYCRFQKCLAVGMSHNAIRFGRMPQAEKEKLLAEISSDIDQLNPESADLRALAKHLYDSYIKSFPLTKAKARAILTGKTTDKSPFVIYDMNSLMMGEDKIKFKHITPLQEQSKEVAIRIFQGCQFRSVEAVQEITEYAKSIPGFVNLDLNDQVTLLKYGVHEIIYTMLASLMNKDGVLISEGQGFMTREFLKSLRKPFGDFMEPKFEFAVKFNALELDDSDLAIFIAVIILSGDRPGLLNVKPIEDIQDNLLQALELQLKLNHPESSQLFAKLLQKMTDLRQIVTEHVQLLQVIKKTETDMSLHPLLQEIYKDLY
Source text: U.S. Tox21 Program National Center for Advancing Translational Sciences [NCATS] NIH Chemical Genomics Center [NCGC] U.S. Environmental Protection Agency [EPA] National Institutes of Environmental Health Sciences [NIEHS] National Toxicology Program [NTP] U.S. Food and Drug Administration [FDA] Tox21 Assay Overview: The peroxisome proliferator-activated receptors (PPARs) are lipid-activated transcription factors of the nuclear receptor superfamily with three distinct subtypes namely PPAR alpha, PPAR delta (also called PPAR beta) and PPAR gamma (PPARg). All these subtypes heterodimerize with Retinoid X receptor (RXR) and these heterodimers regulate transcription of various genes. PPAR-gamma receptor (glitazone receptor) is involved in the regulation of glucose and lipid metabolism. To identify the compounds that inhibit PPAR-gamma signaling, GeneBLAzer PPAR gamma UAS-bla HEK293H cell line (Invitrogen, Carlsbad, CA, USA) containing a beta-lactamase reporter gene under control of an Upstream Activator Sequence (UAS) was used to screen the Tox21 compound library.
Tox21 Assay Protocol Summary: PPARg-bla cells were dispensed at 3000 cells/6uL/well in 1536-well black wall/clear bottom plates using a Multidrop Combi (Thermo Fisher Scientific, Waltham, MA) dispenser. After the assay plates were incubated at 37C and 5% CO2 for 5 h, 23 nL of compounds dissolved in DMSO, positive controls or DMSO only was transferred to the assay plate by a Pintool station (Kalypsys, San Diego, CA). The assay plates were incubated at 37C for 17 h. After 1 uL of LiveBLAzerTM B/G FRET substrate was added using a Bioraptr Flying Reagent Dispenser (FRD) workstation (Beckman Coulter, Indianapolis, IN, USA), the plates were incubated at room temperature for 1 h, and fluorescence intensity was measured by an Envision plate reader (PerkinElmer, Shelton, CT).
% is scaled to controls: 0 for no effect and ±100 for the full control effect.

| SMILES | ratio activity, negative = inhibition |
| --- | --- |
| CC(C)(C)NCC(O)c1cc(Cl)c(N)c(Cl)c1 (stereo not given) | 16.6% |
| CCCCN(CCCCO)N=O | 0.487% |
| Cc1ccccc1CO[C@@H]1C[C@@]2(C(C)C)CC[C@]1(C)O2 | 2.39% |
| Nc1ccccc1Cl | 1.66% |
| O=NN1CCCCC1 | 10.3% |
| CN(C)CCc1ccc(O)cc1 | 7.82% |
| COc1cc(OC)nc(NC(=O)NS(=O)(=O)c2ncccc2C(=O)N(C)C)n1 | 2.04% |
| N#Cc1c(Cl)cccc1Cl | -8.84% |
| CCC1(c2ccccc2)C(=O)NC(=O)NC1=O | -13.8% [at 81.1 µM] |
| CNC(=O)O/N=C(\C)SC | -3.14% |
| ClC(Br)Br | 4.06% |
| N#CCCC#N | 2.8e-05% |
| Cc1cc(C)c(C(=O)P(=O)(C(=O)c2c(C)cc(C)cc2C)c2ccccc2)c(C)c1 | -15.3% |
| O=C1CN=C(c2ccccc2)c2cc([N+](=O)[O-])ccc2N1 | 2.61% |
| CC(=O)CC(c1ccc(Cl)cc1)c1c(O)c2ccccc2oc1=O (stereo not given) | -4.79% [at 81.1 µM] |
| OC(Cn1cncn1)(c1ccc(F)cc1)c1ccccc1F (stereo not given) | -0.284% |
| ClC(Cl)(Cl)C(Cl)(Cl)Cl | 8.8% [at 81.1 µM] |
| COc1ccc(C(=O)N2CCCC2=O)cc1 | 6.96% |
| CC1CN1P(=O)(N1CC1C)N1CC1C (stereo not given) | 6.31% |
| CC(C(O)c1ccccc1)N(C)C/C=C/c1ccccc1 (stereo not given) | 0.572% |

| SMILES | ratio activity, negative = inhibition |
| --- | --- |
| O=P(O)(Oc1ccccc1)Oc1ccccc1 | 1.96% |
| COP(=S)(OC)Oc1ccc(S(N)(=O)=O)cc1 | 12.9% |
| COc1cc(OC)nc(Sc2cccc(Cl)c2C(=O)O)n1 | -3.32% |
| CC(C)COP(=O)(OCC(C)C)OCC(C)C | 13.6% |
| CC(C)(C)C(=O)C(Oc1ccc(Cl)cc1)n1cncn1 (stereo not given) | 13.6% |
| N#CC(Cl)(Cl)Cl | 2.17% |
| Oc1c(Cl)cccc1Cl | 8.87% |
| CC1COC2(c3ccccc3Cl)c3cc(Cl)ccc3NC(=O)CN12 (stereo not given) | -0.217% |
| CCN(CC)CCOC(=O)C(C)(c1ccccc1)c1ccccc1 | 0.601% |
| OCCSCSCCO | 8.61% |
| O=S(=O)(O)C(F)(F)C(F)(F)C(F)(F)C(F)(F)C(F)(F)C(F)(F)F | 4.09% |
| OC(c1ccccc1)(c1ccccc1)C1CCNCC1 | -10.6% |
| O=C1c2ccccc2C(=O)c2ccccc21 | 9.41% [at 29.1 µM] |
| COc1cc(C[C@@H](C)N)c(OC)cc1C | 1.01% [at 81.1 µM] |
| CCC1(c2ccccc2)C(=O)N=C(O)NC1=O (stereo not given) | 9.45% |
| O=C(Oc1ccc(Br)cc1)N1CCN2CCC1CC2 | -2.48% |
| CC(C)NCC(O)c1ccc(N)c(C#N)c1 (stereo not given) | 14.1% |
| Nc1cc2c3c(c1)C(c1ccccc1)=N[C@@H](NC(=O)c1cccnc1)C(=O)N3CC2 | -5.18% |
| CCOP(=S)(OCC)SCSP(=S)(OCC)OCC | 7.07% |
| CN1CCC(O)(c2ccc(F)cc2)C(C(=O)c2ccc(F)cc2)C1 (stereo not given) | 0.81% |
